# Results published in paper PMC7862700, “An all-to-all approach to the identification of sequence-specific readers for epigenetic DNA modifications on cytosine”.
# Columns and labels:
# Assay in all cases: DAPPL (digital affinity profiling via proximity ligation, sequencing); 10 mM Tris-HCl pH 7.5, 50 mM NaCl, 1 mM DTT, 4% glycerol, room temperature, 30 min; GST-TFs on glutathione beads, 16-mer random dsDNA library, 0.1% formaldehyde crosslink after washing; high values mean tight binding
# [1] = target: T1, FLI1 (Homo sapiens, UniProt Q01543 1-452); conditions: protein: recombinant; tags: N-terminal GST; dsDNA, one strand shown
# T1 sequence: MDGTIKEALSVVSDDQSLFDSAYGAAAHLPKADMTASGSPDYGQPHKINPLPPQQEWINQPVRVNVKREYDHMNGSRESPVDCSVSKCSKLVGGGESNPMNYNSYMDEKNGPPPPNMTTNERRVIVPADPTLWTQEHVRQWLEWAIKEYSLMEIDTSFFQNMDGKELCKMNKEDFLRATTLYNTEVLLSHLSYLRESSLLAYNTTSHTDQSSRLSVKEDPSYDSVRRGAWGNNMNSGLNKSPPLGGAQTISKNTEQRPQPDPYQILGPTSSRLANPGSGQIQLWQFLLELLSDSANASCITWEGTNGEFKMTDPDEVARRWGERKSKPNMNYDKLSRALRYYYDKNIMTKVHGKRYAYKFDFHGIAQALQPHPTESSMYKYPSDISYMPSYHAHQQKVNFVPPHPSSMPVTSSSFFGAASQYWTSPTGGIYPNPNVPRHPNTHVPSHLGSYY
# How it was run: (§1)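 Human transcription factors fused to GST were expressed in yeast, captured on glutathione beads, given DNA barcodes and pooled with a GST-only negative control. Pools were incubated with 200 nmole of a 16-mer random double-stranded DNA library in Tris/NaCl/DTT/glycerol buffer at room temperature for 30 min. They were then washed, crosslinked with 0.1% formaldehyde, proximity-ligated (BsaI/T4 ligase, 1 h, 37 °C), PCR-amplified and sequenced on an Illumina NextSeq500. Binding signal is each 6-mer's read frequency for a factor divided by its frequency for the GST control.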
# [2] = target: T2, ELK1 (Homo sapiens, UniProt P19419 1-428); conditions: protein: recombinant; tags: N-terminal GST; dsDNA, one strand shown
# T2 sequence: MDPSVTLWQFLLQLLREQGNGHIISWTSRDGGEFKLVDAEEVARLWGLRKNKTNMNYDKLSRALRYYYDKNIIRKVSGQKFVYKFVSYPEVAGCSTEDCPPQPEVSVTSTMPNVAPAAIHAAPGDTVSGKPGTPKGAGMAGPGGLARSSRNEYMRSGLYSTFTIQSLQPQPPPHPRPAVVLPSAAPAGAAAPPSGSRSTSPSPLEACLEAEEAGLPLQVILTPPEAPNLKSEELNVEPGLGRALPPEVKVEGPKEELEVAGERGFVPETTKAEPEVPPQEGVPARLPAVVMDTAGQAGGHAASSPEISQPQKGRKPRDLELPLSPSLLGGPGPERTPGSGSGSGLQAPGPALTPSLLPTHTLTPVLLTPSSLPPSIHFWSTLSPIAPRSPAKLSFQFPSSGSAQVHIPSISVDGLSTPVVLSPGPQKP
# How it was run: as §1
# [3] = target: T3, GABPA (Homo sapiens, UniProt Q06546 1-454); conditions: protein: recombinant; tags: N-terminal GST; dsDNA, one strand shown
# T3 sequence: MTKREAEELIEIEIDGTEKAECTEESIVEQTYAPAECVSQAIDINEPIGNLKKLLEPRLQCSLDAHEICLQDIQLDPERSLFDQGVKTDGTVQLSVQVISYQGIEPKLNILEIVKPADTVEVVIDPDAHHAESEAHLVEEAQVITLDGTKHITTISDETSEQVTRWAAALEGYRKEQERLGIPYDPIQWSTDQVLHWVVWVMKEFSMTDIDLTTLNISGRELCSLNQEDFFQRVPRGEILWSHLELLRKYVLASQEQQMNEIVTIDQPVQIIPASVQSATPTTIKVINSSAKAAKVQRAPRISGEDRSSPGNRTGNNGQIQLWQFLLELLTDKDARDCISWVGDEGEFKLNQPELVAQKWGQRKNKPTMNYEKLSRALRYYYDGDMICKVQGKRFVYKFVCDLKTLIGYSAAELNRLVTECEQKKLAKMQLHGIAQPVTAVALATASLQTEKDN
# How it was run: as §1
# [4] = target: T4, ERG (Homo sapiens, UniProt P11308 1-479); conditions: protein: recombinant; tags: N-terminal GST; dsDNA, one strand shown
# T4 sequence: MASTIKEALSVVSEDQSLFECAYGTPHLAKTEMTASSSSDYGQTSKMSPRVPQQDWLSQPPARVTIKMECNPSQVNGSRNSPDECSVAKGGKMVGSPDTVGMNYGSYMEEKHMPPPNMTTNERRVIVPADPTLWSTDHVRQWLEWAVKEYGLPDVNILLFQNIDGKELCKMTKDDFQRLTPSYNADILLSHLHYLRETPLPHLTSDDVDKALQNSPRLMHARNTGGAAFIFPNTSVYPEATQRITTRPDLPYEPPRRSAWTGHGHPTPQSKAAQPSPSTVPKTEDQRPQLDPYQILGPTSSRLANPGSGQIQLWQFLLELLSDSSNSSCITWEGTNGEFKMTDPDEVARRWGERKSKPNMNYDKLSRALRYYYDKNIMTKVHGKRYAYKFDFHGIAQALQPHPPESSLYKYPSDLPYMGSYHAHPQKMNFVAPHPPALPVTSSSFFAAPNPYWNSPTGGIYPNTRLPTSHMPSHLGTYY
# How it was run: as §1
# [5] = target: ELF1 (Homo sapiens, UniProt P32519 1-619); conditions: protein: recombinant; tags: N-terminal GST; dsDNA, one strand shown
# Chain of ELF1 (P32519 whole entry): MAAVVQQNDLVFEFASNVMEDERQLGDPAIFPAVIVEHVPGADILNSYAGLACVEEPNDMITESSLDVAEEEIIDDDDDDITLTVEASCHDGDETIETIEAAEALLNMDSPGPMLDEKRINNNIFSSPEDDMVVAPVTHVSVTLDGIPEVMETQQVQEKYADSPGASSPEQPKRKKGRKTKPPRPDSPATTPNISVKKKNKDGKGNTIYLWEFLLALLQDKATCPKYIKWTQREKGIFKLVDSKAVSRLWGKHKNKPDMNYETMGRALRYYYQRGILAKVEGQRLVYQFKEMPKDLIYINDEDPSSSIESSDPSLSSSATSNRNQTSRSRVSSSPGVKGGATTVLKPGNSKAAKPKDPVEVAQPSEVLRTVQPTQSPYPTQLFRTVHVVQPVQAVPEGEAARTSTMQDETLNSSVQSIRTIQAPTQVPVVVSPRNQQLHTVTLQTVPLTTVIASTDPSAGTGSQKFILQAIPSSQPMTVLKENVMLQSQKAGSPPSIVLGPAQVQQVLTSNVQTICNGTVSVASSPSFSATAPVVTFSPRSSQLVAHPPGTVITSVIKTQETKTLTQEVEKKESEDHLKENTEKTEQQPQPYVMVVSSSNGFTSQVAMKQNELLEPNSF
# How it was run: as §1
# [6] = target: T5, EHF (Homo sapiens, UniProt Q9NZC4 1-300); conditions: protein: recombinant; tags: N-terminal GST; dsDNA, one strand shown
# T5 sequence: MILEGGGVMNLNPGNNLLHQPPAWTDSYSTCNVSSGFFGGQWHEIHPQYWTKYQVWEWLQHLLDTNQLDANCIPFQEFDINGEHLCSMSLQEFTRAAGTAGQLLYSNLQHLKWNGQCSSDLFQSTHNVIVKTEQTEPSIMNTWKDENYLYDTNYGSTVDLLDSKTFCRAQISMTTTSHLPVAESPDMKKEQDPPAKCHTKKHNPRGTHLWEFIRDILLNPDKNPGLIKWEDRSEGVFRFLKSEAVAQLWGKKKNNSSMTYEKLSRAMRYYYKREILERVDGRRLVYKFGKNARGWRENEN
# How it was run: as §1
# [7] = target: SPI1 (Homo sapiens, UniProt P17947 1-270); conditions: protein: recombinant; tags: N-terminal GST; dsDNA, one strand shown
# How it was run: as §1
# [8] = target: SPIB (Homo sapiens, UniProt Q01892 1-262); conditions: protein: recombinant; tags: N-terminal GST; dsDNA, one strand shown
# Chain of SPIB (Q01892 whole entry): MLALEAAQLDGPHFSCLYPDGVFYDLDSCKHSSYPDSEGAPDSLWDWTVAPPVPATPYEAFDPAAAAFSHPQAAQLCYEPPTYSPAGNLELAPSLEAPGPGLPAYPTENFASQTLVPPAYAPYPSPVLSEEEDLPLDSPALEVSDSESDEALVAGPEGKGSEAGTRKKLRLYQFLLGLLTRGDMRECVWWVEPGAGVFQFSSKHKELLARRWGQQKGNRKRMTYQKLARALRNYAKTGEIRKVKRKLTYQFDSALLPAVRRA
# How it was run: as §1
# [9] = target: T6, ELK3 (Homo sapiens, UniProt P41970 1-407); conditions: protein: recombinant; tags: N-terminal GST; dsDNA, one strand shown
# T6 sequence: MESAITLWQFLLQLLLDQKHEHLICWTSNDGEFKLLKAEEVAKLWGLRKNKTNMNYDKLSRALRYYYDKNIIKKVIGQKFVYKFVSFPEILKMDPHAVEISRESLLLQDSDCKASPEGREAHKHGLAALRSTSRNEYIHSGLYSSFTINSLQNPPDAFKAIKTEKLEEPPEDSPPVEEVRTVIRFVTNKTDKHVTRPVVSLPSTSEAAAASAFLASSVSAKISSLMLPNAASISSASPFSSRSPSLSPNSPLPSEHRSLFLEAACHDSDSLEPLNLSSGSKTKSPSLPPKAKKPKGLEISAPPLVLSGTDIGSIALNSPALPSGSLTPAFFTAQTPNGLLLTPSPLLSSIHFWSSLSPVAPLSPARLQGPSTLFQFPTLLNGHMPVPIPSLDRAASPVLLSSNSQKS
# How it was run: as §1
# [10] = target: T7, FEV (Homo sapiens, UniProt Q99581 1-238); conditions: protein: recombinant; tags: N-terminal GST; dsDNA, one strand shown
# T7 sequence: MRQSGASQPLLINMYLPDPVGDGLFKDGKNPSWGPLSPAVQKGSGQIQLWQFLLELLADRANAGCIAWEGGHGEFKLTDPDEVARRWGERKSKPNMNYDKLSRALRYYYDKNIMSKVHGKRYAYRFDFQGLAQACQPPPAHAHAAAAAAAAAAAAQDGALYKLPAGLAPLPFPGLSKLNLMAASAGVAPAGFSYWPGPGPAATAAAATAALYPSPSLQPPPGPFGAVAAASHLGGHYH
# How it was run: as §1
# [11] = target: ETV5 (Homo sapiens, UniProt P41161 1-510); conditions: protein: recombinant; tags: N-terminal GST; dsDNA, one strand shown
# Chain of ETV5 (P41161 whole entry): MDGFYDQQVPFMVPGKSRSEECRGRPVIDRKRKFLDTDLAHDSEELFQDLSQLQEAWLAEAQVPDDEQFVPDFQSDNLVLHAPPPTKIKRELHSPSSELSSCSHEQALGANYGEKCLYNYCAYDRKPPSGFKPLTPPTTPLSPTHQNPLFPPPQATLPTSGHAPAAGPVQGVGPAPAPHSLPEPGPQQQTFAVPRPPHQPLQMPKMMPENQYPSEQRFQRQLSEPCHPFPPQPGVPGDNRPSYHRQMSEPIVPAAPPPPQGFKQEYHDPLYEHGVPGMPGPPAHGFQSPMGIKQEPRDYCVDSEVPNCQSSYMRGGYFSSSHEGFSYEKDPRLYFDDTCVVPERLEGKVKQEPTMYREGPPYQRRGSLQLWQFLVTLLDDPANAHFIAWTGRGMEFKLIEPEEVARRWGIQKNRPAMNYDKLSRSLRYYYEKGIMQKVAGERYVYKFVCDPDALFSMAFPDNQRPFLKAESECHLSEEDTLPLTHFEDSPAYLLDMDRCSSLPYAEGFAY
# How it was run: as §1
# [12] = target: HSF1 (Homo sapiens, UniProt Q00613 1-529); conditions: protein: recombinant; tags: N-terminal GST; chain copies: 3; dsDNA, one strand shown
# Chain of HSF1 (Q00613 whole entry): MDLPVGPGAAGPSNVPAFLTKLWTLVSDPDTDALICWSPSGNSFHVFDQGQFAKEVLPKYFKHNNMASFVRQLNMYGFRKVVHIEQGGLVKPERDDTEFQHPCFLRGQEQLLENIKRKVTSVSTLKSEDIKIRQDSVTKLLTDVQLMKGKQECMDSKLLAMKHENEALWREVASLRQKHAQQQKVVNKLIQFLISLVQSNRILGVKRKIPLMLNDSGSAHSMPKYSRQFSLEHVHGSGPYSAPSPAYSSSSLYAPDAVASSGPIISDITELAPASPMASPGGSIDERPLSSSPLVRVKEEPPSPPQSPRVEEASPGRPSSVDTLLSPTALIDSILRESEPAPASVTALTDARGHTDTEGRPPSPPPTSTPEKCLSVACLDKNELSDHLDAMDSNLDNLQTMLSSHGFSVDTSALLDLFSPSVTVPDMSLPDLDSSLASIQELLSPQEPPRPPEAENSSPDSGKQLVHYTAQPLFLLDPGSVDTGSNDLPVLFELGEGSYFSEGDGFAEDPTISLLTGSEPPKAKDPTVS
# How it was run: as §1
# [13] = target: T8, SPIC (Homo sapiens, UniProt Q8N5J4 1-248); conditions: protein: recombinant; tags: N-terminal GST; dsDNA, one strand shown
# T8 sequence: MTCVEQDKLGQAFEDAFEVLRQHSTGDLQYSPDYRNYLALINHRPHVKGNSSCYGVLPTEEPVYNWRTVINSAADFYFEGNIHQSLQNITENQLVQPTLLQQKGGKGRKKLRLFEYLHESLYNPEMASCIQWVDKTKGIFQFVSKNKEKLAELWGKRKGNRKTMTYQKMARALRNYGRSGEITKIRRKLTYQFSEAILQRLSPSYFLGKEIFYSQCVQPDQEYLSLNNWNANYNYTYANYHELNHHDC
# How it was run: as §1
# [14] = target: ELF4 (Homo sapiens, UniProt Q99607 1-663); conditions: protein: recombinant; tags: N-terminal GST; dsDNA, one strand shown
# Chain of ELF4 (Q99607 whole entry): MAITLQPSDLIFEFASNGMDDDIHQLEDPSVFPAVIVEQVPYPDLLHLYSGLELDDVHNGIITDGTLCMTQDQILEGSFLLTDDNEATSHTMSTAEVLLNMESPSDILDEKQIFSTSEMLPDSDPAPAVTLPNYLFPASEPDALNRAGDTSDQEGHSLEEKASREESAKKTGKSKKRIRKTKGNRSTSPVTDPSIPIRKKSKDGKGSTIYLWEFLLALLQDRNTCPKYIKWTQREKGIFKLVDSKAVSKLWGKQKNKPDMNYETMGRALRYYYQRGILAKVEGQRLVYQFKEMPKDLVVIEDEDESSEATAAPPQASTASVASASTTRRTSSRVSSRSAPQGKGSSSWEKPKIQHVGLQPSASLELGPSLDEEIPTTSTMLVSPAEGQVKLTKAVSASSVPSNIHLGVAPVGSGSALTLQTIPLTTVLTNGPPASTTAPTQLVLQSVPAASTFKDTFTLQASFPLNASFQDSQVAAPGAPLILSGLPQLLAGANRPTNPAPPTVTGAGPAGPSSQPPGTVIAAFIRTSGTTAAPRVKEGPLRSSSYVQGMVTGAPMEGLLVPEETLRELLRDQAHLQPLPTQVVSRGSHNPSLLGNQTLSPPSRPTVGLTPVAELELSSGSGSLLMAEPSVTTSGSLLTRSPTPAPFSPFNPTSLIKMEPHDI
# How it was run: as §1
# [15] = target: T9, ELK4 (Homo sapiens, UniProt P28324-2 1-405); conditions: protein: recombinant; tags: N-terminal GST; dsDNA, one strand shown
# T9 sequence: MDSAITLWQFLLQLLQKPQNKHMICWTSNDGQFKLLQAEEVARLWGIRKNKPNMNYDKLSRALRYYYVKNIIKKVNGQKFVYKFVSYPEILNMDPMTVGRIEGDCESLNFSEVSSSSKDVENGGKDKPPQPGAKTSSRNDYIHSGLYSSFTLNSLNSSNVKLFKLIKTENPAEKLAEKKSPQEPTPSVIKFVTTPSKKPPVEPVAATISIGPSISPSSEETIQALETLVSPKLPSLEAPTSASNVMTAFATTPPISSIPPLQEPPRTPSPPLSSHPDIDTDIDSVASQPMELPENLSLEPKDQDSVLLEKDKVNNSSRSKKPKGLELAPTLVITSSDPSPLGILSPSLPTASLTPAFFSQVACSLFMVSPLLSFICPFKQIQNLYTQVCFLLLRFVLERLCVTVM
# How it was run: as §1
# [16] = target: T10, ETV2 (Homo sapiens, UniProt O00321 1-342); conditions: protein: recombinant; tags: N-terminal GST; dsDNA, one strand shown
# T10 sequence: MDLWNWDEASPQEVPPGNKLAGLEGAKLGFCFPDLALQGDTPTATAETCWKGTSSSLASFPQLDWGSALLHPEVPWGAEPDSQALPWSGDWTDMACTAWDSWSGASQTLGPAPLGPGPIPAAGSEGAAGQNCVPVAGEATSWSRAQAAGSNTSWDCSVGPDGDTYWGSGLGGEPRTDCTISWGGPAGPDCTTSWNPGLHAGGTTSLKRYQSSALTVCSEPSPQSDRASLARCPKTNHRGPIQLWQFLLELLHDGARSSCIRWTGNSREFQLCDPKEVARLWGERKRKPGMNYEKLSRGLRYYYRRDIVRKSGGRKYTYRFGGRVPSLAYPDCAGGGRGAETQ
# How it was run: as §1
# [17] = target: T11, ELF3 (Homo sapiens, UniProt P78545 1-371); conditions: protein: recombinant; tags: N-terminal GST; dsDNA, one strand shown
# T11 sequence: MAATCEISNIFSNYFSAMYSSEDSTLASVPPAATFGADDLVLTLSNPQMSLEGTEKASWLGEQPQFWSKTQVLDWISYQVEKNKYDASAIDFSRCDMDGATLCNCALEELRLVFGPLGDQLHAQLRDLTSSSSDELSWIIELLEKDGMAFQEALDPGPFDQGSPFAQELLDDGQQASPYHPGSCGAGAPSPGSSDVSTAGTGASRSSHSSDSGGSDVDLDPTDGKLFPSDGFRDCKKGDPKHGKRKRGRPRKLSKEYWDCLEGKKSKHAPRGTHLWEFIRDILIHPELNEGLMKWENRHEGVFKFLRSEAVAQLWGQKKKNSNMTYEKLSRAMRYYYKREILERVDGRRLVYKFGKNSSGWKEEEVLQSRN
# How it was run: as §1
# [18] = target: CRX (Homo sapiens, UniProt O43186 1-299); conditions: protein: recombinant; tags: N-terminal GST; dsDNA, one strand shown
# Chain of CRX (O43186 whole entry): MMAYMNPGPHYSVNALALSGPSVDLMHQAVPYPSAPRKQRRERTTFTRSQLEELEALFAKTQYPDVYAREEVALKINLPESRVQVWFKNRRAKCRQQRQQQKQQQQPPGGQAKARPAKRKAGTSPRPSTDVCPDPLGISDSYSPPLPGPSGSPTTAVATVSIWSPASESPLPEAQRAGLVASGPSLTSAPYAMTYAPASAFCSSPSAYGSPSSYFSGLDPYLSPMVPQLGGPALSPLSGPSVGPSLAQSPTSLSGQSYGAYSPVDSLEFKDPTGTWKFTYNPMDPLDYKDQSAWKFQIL
# How it was run: as §1
# [19] = target: ETV1 (Homo sapiens, UniProt P50549 1-477); conditions: protein: recombinant; tags: N-terminal GST; dsDNA, one strand shown
# Chain of ETV1 (P50549 whole entry): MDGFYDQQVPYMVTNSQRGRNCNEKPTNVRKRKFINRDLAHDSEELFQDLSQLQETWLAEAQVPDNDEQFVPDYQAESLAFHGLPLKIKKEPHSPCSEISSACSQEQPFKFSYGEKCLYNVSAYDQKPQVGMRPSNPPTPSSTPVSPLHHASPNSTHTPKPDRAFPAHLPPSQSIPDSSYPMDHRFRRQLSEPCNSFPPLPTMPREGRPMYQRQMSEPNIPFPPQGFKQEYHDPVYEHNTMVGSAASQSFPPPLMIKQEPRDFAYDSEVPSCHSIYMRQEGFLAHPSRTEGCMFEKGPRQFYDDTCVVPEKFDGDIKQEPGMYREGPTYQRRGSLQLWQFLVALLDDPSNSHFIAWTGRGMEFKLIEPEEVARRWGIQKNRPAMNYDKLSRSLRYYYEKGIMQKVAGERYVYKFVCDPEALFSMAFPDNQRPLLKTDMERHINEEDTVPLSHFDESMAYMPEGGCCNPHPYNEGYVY
# How it was run: as §1
sequence,measurement,setting,value
TCCTGC,binding signal,[1],"1.61 fold enrichment (6-mer frequency, TF over GST control)"
same,binding signal,[2],"1.8 fold enrichment (6-mer frequency, TF over GST control)"
same,binding signal,[3],"1.49 fold enrichment (6-mer frequency, TF over GST control)"
same,binding signal,[4],"1.68 fold enrichment (6-mer frequency, TF over GST control)"
same,binding signal,[5],"1.66 fold enrichment (6-mer frequency, TF over GST control)"
same,binding signal,[6],"1.53 fold enrichment (6-mer frequency, TF over GST control)"
same,binding signal,[7],"1.67 fold enrichment (6-mer frequency, TF over GST control)"
same,binding signal,[8],"1.81 fold enrichment (6-mer frequency, TF over GST control)"
same,binding signal,[9],"1.46 fold enrichment (6-mer frequency, TF over GST control)"
same,binding signal,[10],"1.62 fold enrichment (6-mer frequency, TF over GST control)"
same,binding signal,[11],"1.83 fold enrichment (6-mer frequency, TF over GST control)"
same,binding signal,[12],"1.25 fold enrichment (6-mer frequency, TF over GST control)"
same,binding signal,[13],"1.68 fold enrichment (6-mer frequency, TF over GST control)"
same,binding signal,[14],"1.56 fold enrichment (6-mer frequency, TF over GST control)"
same,binding signal,[15],"1.36 fold enrichment (6-mer frequency, TF over GST control)"
same,binding signal,[16],"1.49 fold enrichment (6-mer frequency, TF over GST control)"
same,binding signal,[17],"1.75 fold enrichment (6-mer frequency, TF over GST control)"
same,binding signal,[18],"1.26 fold enrichment (6-mer frequency, TF over GST control)"
same,binding signal,[19],"1.6 fold enrichment (6-mer frequency, TF over GST control)"
